In PubChem BioAssay AID485314 (National Center for Advancing Translational Sciences (NCATS), 2010) one finds Potency data, which are given here for 27 molecules.

Out of some 340,000 compounds screened, about 4,500 (1.3%) were called active. Entries that show only a call come without a potency. Inconclusive results (about 5%) are left out. The call rests on the fitted dose curve; in most records, active means well fitted inhibition curve with a large enough effect; inconclusive means small, poorly fitted or top-dose-only effect, or another doubt; inactive means no such curve, though single readings can be large or run the other way. The full list was thinned out, with actives kept by preference.
Potency means the concentration at half of the fitted maximal effect.

The assay concerns the target DNA polymerase beta (Homo sapiens) (UniProt P06746). The assay is described as follows: qHTS Assay for Inhibitors of DNA Polymerase Beta. Particulars: Pol beta primer extension/strand displacement, fluorescence kinetic; series mostly up to 114 µM. In outline: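 Enzyme-only controls used 10 nM Pol beta; buffer lacking enzyme served as negative control. Compound preincubated 15 min, then 50 nM substrate added; 0 and 10 min reads at room temperature.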
For `CN(c1ccccc1)S(=O)(=O)c1ccc(Cl)c(C(=O)OCC(=O)NCc2ccco2)c1`, the Potency entry is “inactive”.

For `COc1ccc(CNC(=O)c2nnn(CC(=O)Nc3cc(C)cc(C)c3)c2N)cc1`, the Potency was 10 µM (active).

Turning to `C#CC(C)(CC)NC(=O)Cn1nnc(-c2ccc(OCc3c(F)cccc3Cl)cc2)n1` (configuration not stated), the Potency result was “inactive”.

Turning to `Cc1ccc(C)c(Oc2c(C(F)(F)F)oc3c(CN4CCN(C)CC4)c(O)ccc3c2=O)c1`, the Potency result was “inactive”.

For the molecule `CCOc1ccc(Nc2c(S(=O)(=O)c3ccccc3)cnc3ccccc23)cc1`, the Potency entry was “inactive”.

With `Cc1ccc(Nc2c(-c3ccc(N(C)C)cc3)nc3nc[nH]n23)cc1`, the Potency entry was “inactive”.

As for `Cc1cccc(NC(=O)CN(c2ccc(C(C)C)cc2)S(=O)(=O)c2c(C)nn(C)c2C)c1C`, the Potency entry was “inactive”.

With `COc1cccc(NC(=O)Nc2ccc3c(c2)N(C)C(=O)c2ccccc2S3)c1`, the Potency result was “inactive”.

`Cc1ccc(C(=O)NNC(=O)c2cc3cc4ccccc4nc3s2)cc1`: the Potency was 50.1 µM (active).

For the molecule `Cc1ccc(OCC(=O)OCc2cc(=O)n3nc(C4CC4)sc3n2)cc1`, the Potency result is “inactive”.

For the molecule `O=C(NCCCCCCNC(=O)NCc1ccco1)NCc1ccco1`, the Potency result is “inactive”.

For `COc1ccc(-c2c(C)c3ccc(O)c(CN4CCCC4)c3oc2=O)cc1OC`, the Potency result is “inactive”.

Take `Cc1ccc(C(=O)Oc2coc(CSc3nnc(NC(=O)c4cccs4)s3)cc2=O)cc1C`: the Potency is 20 µM (active).

Regarding `COc1ccc(OC)c(CNC(=O)CN2C(=O)CCn3nc(-c4cn(C)c5ccccc45)cc32)c1`, the Potency entry was “inactive”.

Turning to `O=c1[nH]n2c(-c3ccccc3)nc(O)c2c2ccccc12`, the Potency entry is “inactive”.

For the molecule `Cc1ccc2onc(CC(=O)N3CCN(c4ccc(Cl)cc4)CC3)c2c1`, the Potency result was “inactive”.

In the case of `COc1ccc(NC(=O)CSc2nc(N)c(-c3ccccc3)c(=O)[nH]2)cc1`, the Potency result was “inactive”.

In the case of `Cc1ccc(CNC(=O)CCc2c(C)nn(-c3ccc(N4CCCC4)nn3)c2C)cc1`, the Potency result was “inactive”.

On to `Cn1ccc(=Nc2ccc(NC(=O)c3ccc(N=c4ccn(C)c5ccc([N+](=O)[O-])cc45)cc3)cc2)cc1`, for which the Potency is 0.355 µM (active).

For `COc1ccc(-c2cc(=O)c3c(O)cc(O[C@@H]4O[C@H](CO[C@@H]5O[C@@H](C)[C@H](O)[C@@H](O)[C@H]5O)[C@@H](O)[C@H](O)[C@H]4O)cc3o2)cc1O`, the Potency is 25.1 µM (active).

In the case of `COc1cc(OC)cc(-c2nnc(SCC(=O)Nc3ccc(C(=O)O)cc3)s2)c1`, the Potency entry is “inactive”.

For the molecule `O=C(CSc1ncc(-c2ccccc2)[nH]1)Nc1ccc(F)cc1F`, the Potency entry is “inactive”.

Turning to `COc1ccc(-c2c(C)c3ccc(O)c(CN4CCN(C)CC4)c3oc2=O)cc1OC`, the Potency entry was “inactive”.

For `O=C(COC(=O)c1ccco1)NCc1ccc(Cl)cc1`, the Potency entry is “inactive”.

On to `Cc1cc(=O)oc2ccc(OCC(=O)O)cc12`, for which the Potency result was “inactive”.

`Cc1ccc2nc(-c3ccncc3)cc(C(=O)Nc3ccc(OC(F)F)cc3)c2c1`: the Potency is 8.91 µM (active).

On to `Cc1ccc(-c2cnc(NCc3ccc(C(C)C)cc3)n2C)cc1`, for which the Potency result is “inactive”.
